Source: the supplement of paper PMC12632987
Whole data set: some 1,800 sequences, median “median log2 fold change of GCK-ALFA target abundance (FLAG IP / Myc IP barcode read proportion)” near 0.14, cut for the lowest 2% near -0.84. This is one part of a sample in which the lowest values are shown more often than they occur.

T1: TRAF2, Q12933
T1 chain: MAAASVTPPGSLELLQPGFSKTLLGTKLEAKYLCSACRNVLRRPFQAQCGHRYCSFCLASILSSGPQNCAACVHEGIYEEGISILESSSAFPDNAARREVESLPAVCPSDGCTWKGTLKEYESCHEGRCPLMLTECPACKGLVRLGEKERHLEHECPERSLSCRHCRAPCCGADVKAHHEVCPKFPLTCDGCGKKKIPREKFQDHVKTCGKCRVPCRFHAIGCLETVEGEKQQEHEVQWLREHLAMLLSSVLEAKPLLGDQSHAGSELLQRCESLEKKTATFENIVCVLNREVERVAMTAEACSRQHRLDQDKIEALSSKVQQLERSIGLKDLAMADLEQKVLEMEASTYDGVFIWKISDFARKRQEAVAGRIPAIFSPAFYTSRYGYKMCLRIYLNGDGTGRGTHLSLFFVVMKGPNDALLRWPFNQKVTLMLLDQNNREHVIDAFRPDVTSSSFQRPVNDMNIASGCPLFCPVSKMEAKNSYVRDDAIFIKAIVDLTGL

B1: traf2_out_11_155_669 (protein)
chain: EEKQKLNNELVNELTKVSDELKEKVIKILKEAAEKHPEHKEEIEKVIESSKTLSGTSFARKAAQLFKELGLEEEAKKVEELLEEAQKKMNEIYKKYEKKL
B2: traf2_out_17_178_1674 (protein)
chain: DKAAKRAEISALTDELIDLTEDTGTKLLALAEAEGTLTPEELALLRAALRSSSANTLLAVAEKLAPKLKTKAEAEALLKDFKEKKKELSKKIAEAYKEYE
B3: traf2_out_14_149_1231 (protein)
chain: SEEAKLLAAAAELTEKIAKTLEEVLKLLKEGKLEEAKKLLKESIEELEKESKKKGVTPSQLFQLEDLLELLEKDPEAAKKFAEEALARAKENADTLKEMA
B4: traf2_out_11_169_779 (protein)
chain: EEAEKNRKINDFALELNDKAKEKLKEEALKLAKEAGLDEEEIKKIFEENKNKSLSAVAAALIKYFESKGKEEEAAKVLEKYEELKDEINKKSSEFIKSLE
B5: traf2_out_1_158_912 (protein)
chain: DTKKKLMLSSVELVVKDAVESARENGDEETAKAIEELGEKIIELVKKLAIEEGKSVEEVIEEIDKLAAEFKAKADPETAAAIERLTRRVKSALRQVEKLM
B6: traf2_out_18_5_1953 (protein)
chain: SREEELKEALKSAERILSKKPEIEAEAKKLGVEELYKKAVEDFTRALENGEDLAKISTKHAEELAKKIGDPEKAEDLTYEIRRYVSAEYAKEVLEEMLKA
B7: traf2_out_20_8_2269 (protein)
chain: MSMEEKLARAADLILDAKDLVRAVIREVLADERAPAIAAEAAAAISVSVSADDTDADILLRIRERATEALTRLAERTGDPRLEEARARVAAALDAAAAAA
B8: traf2_out_6_156_2453 (protein)
chain: AAEAILERTEKEIEEGIKALAAAPEERKIAEINRIAGAFYRGLQALRAAGASLEELRAAAERLLETAEKKAKEAGLDERTRNLLLASLRAVADVALAAAA
B9: traf2_out_17_162_1558 (protein)
chain: SEIEKRWEKLKEELKELEKRVEALEKRLERLAELTPEEIRDLLVEASEVKRRALELAEEAEKLKEKIGEEEAQKLIDEANEIAERAQRIANTLYKALEKK
B10: traf2_out_18_167_1847 (protein)
chain: EEEIRKRREELSDRLVELSEVKRAARLALQALETDPSKVPAALAALREKAASIPELQPLVDAAEAALAAGDREGLRATLEKLIEKAQKLMNEVLKEYEAL
B11: traf2_out_6_156_2450 (protein)
chain: MIEEIFEKAVKEIEELIKKLAAAPESKKIAYINKIAGTFYKALQELRESGASLEEIEEFVERLLKKAEELANEAGLDEDTKNLLLSTLSAVGEVAIANAK
B12: traf2_out_17_162_1507 (protein)
chain: SPLEELRRRIEEELEELRRELERLEKKMENLKSMSKEELSDLLVEASEAKARALRLAELVREHREELGEEEAERLIREAEEIAERLQRIANEAYKELLKK
B13: traf2_out_3_89_2301 (protein)
chain: AAAEAAKIEAARARAERYARGFRKSARFVAKQMIADGMSLDTLRGVLEAARNALVEVFREELKEQGLSEETIEELVKELTEELEKIVEEILEEAEKKRAE
B14: traf2_out_13_95_1141 (protein)
chain: SAEVAAKINAIADRLLAEKDAILDELEAQLKAAGLLTPELRAALEAAKRSSISTAIHRLRELAERYPEARAALEAAIARLEALRREAGREVAEILKEEKE
B15: traf2_out_20_3_2084 (protein)
chain: KELEEEYKKHLEKAEKLLKEAAKLADPETAKKLEELIKRLKKSEELPYSDRLVVLSEVRREVLLLAQEAKAAGNEELAKILEEAAEEINRAMNLLMKMIE
B16: traf2_out_3_77_2274 (protein)
chain: SMKKEEIREKLDEATTLAIASLAVNAINNPEKAEEFREMARIVHRARAIAKEKGKEEELLPLIEEAKEAADKLNEGDESALEKLKEIVKKIGELAEKWEK
B17: traf2_out_17_60_1763 (protein)
chain: GPEEEKEELKREARRAIEEARRLVEEVRAKLAAGTLTASEAMDWLVELTEKRRELERLLEEAEKKGEEMEELKRELERAIEEVRRTMNEVGKHLLELLEA
B18: traf2_out_20_3_2204 (protein)
chain: SELEEELEKRLDAAEKLLKEAQKLADPETAKTLDALIARLKASRELSYDDRLVTLSAIRAEVLALAQAAKAAGNAELAAVLEAAADELQKAMNLVYKIIE
B19: traf2_out_17_162_1540 (protein)
chain: SETEEELRRLREELEELEEELRRLEEISKNLETLSKEELTDLLVEASELRRRALELAERLRRLEEETGSEEARRLRERAEEIAERLQRIANEIYKELEKK
B20: traf2_out_13_95_1086 (protein)
chain: SKEVNEKIMEIADEMMEQILATLDALAKQVAGDPELAAAVAEARRLAETRGVNEAIHKLRELAKANPEHAELLNAAIAEIEAIKKEASKKISELLKEEEE
B21: traf2_out_6_3_2525 (protein)
chain: SSESLRKDARKVLENMGITTAEQLLTLVTAEVNAVKKVASRPDFDRADVAGLRSVLALTRAMVEVAYEELPSVTEADKAEALALIADAEALVEAKAKELE
B22: traf2_out_3_89_2280 (protein)
chain: SMEEEEKIKEARENIETWIRGLRKSTRRVAEEMRKEGASLETIKGLIDSSATALLEAFKISLKDKGFDEETIEELVEEAKEELEKIREELKEEAEKAYEE
B23: traf2_out_13_95_1104 (protein)
chain: SAETAEKIMKIADEMLDKVEKILEELLKIAKEKGKLEEEIKEALHLARYQSINEAIHKLKELAKKYPEFKEELEAAIKEIEALKKEAGRKVAEILKEEKK
B24: traf2_out_13_95_1106 (protein)
chain: SAETAEKIMEIADEMLDKVEELLEKLLEIAKKKGKLEEEIQEALHLARYRSINEAIHLLKELAKKYPEFKEELEETIEKIEELIREAGRKVAEILKEEKE
B25: traf2_out_13_95_1091 (protein)
chain: SKEVAEKINKIADEMLDKSLALLEKLLKIAEEKGKAVEEIKEAIDLAEYRSINEAIHKLEELAKKYPEFKEELEATIKEIRAIKREAGRKVAEILKEEKE
B26: traf2_out_20_38_2033 (protein)
chain: SEEEEEKRRLEEAIEVANEAYDKYSARVAAWKAAGKTVEEIAEEAKEEVRRLLTEAGLEEEAEILIEDIDRALSSPEAERLIVRILARAEALVYQKKVNE
B27: traf2_out_11_104_646 (protein)
chain: LTREQAREFNDFAMEANDKAKELLQEVADFLESRGHEEEAAKVRAELAHPGSGVSTFKNLLEELLPKLDEESRAVAEKAIKELEELQKKVSDKLNELEKK
B28: traf2_out_20_3_2054 (protein)
chain: EELLKELEEEEKKLRELIEEIEKLVDPETAEELREALERVEKARKEGLEEYLVALSELRRLLLRLAEEARAAGKEEVAALLEEAAEAAQRAMNIVMKIIE
B29: traf2_out_18_117_1796 (protein)
chain: SELEKLQEEFEKTLKEFEEELEEAQRVATKLIEKYPKQLPEEAMDAIVEFGEVKRRVQQLVQEAKAHPNDVEKQKKLVEELKKLLEEMKEIKKKLEEILK

Molecular target: T1, TRAF2, Q12933
Assay: median log2 fold change of GCK-ALFA target abundance (FLAG IP / Myc IP barcode read proportion) (log2 ratio); each designed protein is fused to an ALFA-tag nanobody in HEK293 cells to bring the named protein to FLAG-tagged glucokinase (GCK); Myc marks an untargeted standard; higher = target protein stabilised (more abundant)
Conditions: target protein: 3xFLAG-MCP-GCK-ALFA reporter; HEK293 landing pad (RPLP)
Experimental: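 LABEL-seq trans screen in HEK293 landing-pad cells. Each de novo designed 100-aa effector handle, binding the indicated effector (E3 ligase, DUB or autophagy protein), is fused to a constant NbALFA target handle and induced with 2 ug/mL doxycycline. A FLAG-MCP-GCK-ALFA target and a Myc-MCP standard reporter were transfected, and after 48 h circRNA barcodes were recovered by anti-FLAG and anti-Myc IP and sequenced. The value is the median across barcodes (at least 3 per design) of log2(FLAG/Myc read-proportion ratio), with the two transfection replicates pooled. Negative values mean degradation and positive values mean stabilisation of the target.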

| Binder | median log2 fold change |
| --- | --- |
| B1 | 0.305 |
| B2 | 0.0887 |
| B3 | 0.24 |
| B4 | 0.368 |
| B5 | 0.0872 |
| B6 | -0.0294 |
| B7 | 0.0236 |
| B8 | -0.00113 |
| B9 | 0.297 |
| B10 | 0.224 |
| B11 | 0.00905 |
| B12 | 0.373 |
| B13 | -0.974 |
| B14 | -0.98 |
| B15 | 0.118 |
| B16 | 0.354 |
| B17 | -0.0301 |
| B18 | -0.756 |
| B19 | 0.402 |
| B20 | -0.0311 |
| B21 | -0.025 |
| B22 | 0.0329 |
| B23 | -0.841 |
| B24 | -0.553 |
| B25 | -0.417 |
| B26 | -0.971 |
| B27 | 0.185 |
| B28 | 0.588 |
| B29 | 0.186 |
